Test results as given in the supplement of paper PMC6135742.
Where “and” joins values, the source holds several entries; their conditions need not be identical. Equal values may be shown once. Where a name gives a salt, the structure may show the parent alone. ± gives the standard deviation of the averaged measurements. The full ranking holds about 2,600 compounds; the median of “total cell number (DAPI+ nuclei) relative to DMSO vehicle control” is about -1.4, and the lowest 2% start at about -23. This is one part of a sample in which the lowest values are shown more often than they occur.

What follows are molecules tested on jimpy (Plp1 jimpy) mouse iPSC-derived oligodendrocyte progenitor cells (assay: total cell number (DAPI+ nuclei) relative to DMSO vehicle control (SDs above negative control mean); higher = more surviving cells). Details: 10 µM; 3 days.

Row | SMILES | total cell number
1 | CC(C)OC(=O)C(C(=O)OC(C)C)=C1SC=CS1 [Malotilate] | 7.42
2 | COc1ccc(C2(CNC(=O)c3ccc(NC(=O)c4ccco4)cc3)CCOCC2)cc1 | -6.22
3 | CCc1cccc(CC)c1NC(=O)N1Cc2[nH]nc(NC(=O)c3ccc(N4CCN(C)CC4)cc3)c2C1 | -17.5
4 | CO[C@@H](C(=O)N1Cc2[nH]nc(NC(=O)c3ccc(N4CCN(C)CC4)cc3)c2C1)c1ccccc1 | -24.2
5 | Cc1cc2c(F)c(Oc3ncnn4cc(OC[C@@H](C)OC(=O)[C@H](C)N)c(C)c34)ccc2[nH]1 | -4.11
6 | Cc1cc2c(F)c(Oc3ncnn4cc(OC[C@@H](C)O)c(C)c34)ccc2[nH]1 | -1.9
7 | COc1cc2c(Oc3ccc4[nH]c(C)cc4c3F)ncnc2cc1OCCCN1CCCC1 [Cediranib (AZD2171)] | -26.9
8 | CN(C)C(=O)[C@H](O)[C@H](Cc1ccccc1)NC(=O)c1cc2cc(Cl)ccc2[nH]1 | 0.79 ± 0.2
9 | CCCC(CCC)C(=O)O[C@H]1C[C@H]2CC[C@@H](C1)[N+]2(C)C [Anisotropine methyl bromide] | 12.1
10 | Cc1c(CN2CCN(C(=O)[C@H](C)O)CC2)sc2c(N3CCOCC3)nc(-c3cnc(N)nc3)nc12 | -11.4
11 | COc1ccc(-c2nc(N3CCOCC3)c3sc(CN(C)c4ncc(C(=O)NO)cn4)cc3n2)cn1 | -10.4
12 | CS(=O)(=O)N1CCN(Cc2cc3nc(-c4cccc5[nH]ncc45)nc(N4CCOCC4)c3s2)CC1 | -23.7
13 | O=c1cc(-c2ccccc2)oc2cc(O)c(O)c(O)c12 [Baicalein] | -6.52
14 | CCCCOc1ccc(C(=O)Nc2ccc(F)cc2F)cc1 | 1.72
15 | CCCCCCCCCCCC1=C(O)C(=O)C=C(O)C1=O [Embelin] | 1
16 | COc1cc(Nc2ncc3c(n2)-c2ccc(Cl)cc2C(c2c(F)cccc2OC)=NC3)ccc1C(=O)O [Alisertib (MLN8237)] | -12.8
17 | NS(=O)(=O)c1ccc(-n2nc(C(F)(F)F)cc2-c2ccc(Cl)cc2)cc1 | 0.298
18 | Cc1ccc(-c2cc(C(F)(F)F)nn2-c2ccc(S(N)(=O)=O)cc2)cc1 [Celecoxib] | 0.578 ± 0.53
19 | NCC(=O)Nc1ccc(-n2nc(C(F)(F)F)cc2-c2ccc3c(ccc4ccccc43)c2)cc1 | -26.5
20 | CCCCc1nc2cc(/C=C/C(=O)NO)ccc2n1CCN(CC)CC [Pracinostat (SB939)] | -12.2
21 | CCN(CC)CCNC(=O)c1cc(S(C)(=O)=O)ccc1OC [Tiapride hydrochloride] | -1.15
22 | Cc1[nH]c(/C=C2\C(=O)Nc3ccccc32)c(C)c1CCC(=O)O [TSU-68 (SU6668, Orantinib)] | -0.233
23 | CCN(CC)CCNC(=O)c1c(C)[nH]c(/C=C2\C(=O)Nc3ccc(F)cc32)c1C [Sunitinib Malate] | -26.5

Row | SMILES | total cell number
24 | CCN(CC)CCNC(=O)c1c(C)[nH]c(/C=C2\C(=O)Nc3ccc(F)cc32)c1C [Sunitinib malate] | -11.2
25 | C[N+](C)(C)CC(O)CC(=O)[O-] (racemic) [DL-Carnitine HCl] | 2.24
26 | CC(=O)C(C)=O [2,3-Butanedione] | -1.17
27 | CC[C@H]1OC(=O)C[C@@H](O)[C@H](C)[C@@H](O[C@@H]2O[C@H](C)[C@@H](O)[C@H](N(C)C)[C@H]2O)[C@@H](CCN2C[C@H](C)C[C@H](C)C2)C[C@@H](C)C(=O)/C=C/C(C)=C/[C@@H]1CO[C@@H]1O[C@H](C)[C@@H](O)[C@@H](OC)[C@H]1OC [Tilmicosin] | -3.95
28 | Cc1cc(C)c(/C=C2\C(=O)Nc3ccccc32)[nH]1 | -3.96
29 | COC1=CC(c2cc3ccccc3[nH]2)=N/C1=C\c1[nH]c(C)cc1C [Obatoclax Mesylate (GX15-070)] | -27.6
30 | Cc1cc(C)c(/C=C2\C(=O)Nc3ccccc32)[nH]1 [Semaxanib (SU5416)] | -1.49
31 | C[C@H](NC(=O)Cc1cc(F)cc(F)c1)C(=O)N[C@@H]1C(=O)N(C)c2ccccc2-c2ccccc21 | -6.63
32 | NS(=O)(=O)c1nn2cc(-c3ccccc3)nc2s1 | -5.78
33 | CCCCCCCC/C=C\CCCCCCCC(=O)NCc1ccc(O)c(OC)c1 [Olvanil] | -4.4
34 | Cc1cc(Nc2cc(N3CCN(C)CC3)nc(/C=C/c3ccccc3)n2)n[nH]1 | -26.3
35 | Cc1cc(Nc2cc(N3CCN(C)CC3)nc(Sc3ccc(NC(=O)C4CC4)cc3)n2)n[nH]1 [VX-680 (Tozasertib, MK-0457)] | -24
36 | C[C@@H](N)[C@H]1CC[C@H](C(=O)Nc2ccncc2)CC1 | -1.42 and -2.14
37 | O=C(Nc1ccc2[nH]ncc2c1)C1CCC1 [Rhodblock 6] | -2.58
38 | Fc1ccc(C(OCCCc2cnc[nH]2)c2ccc(F)cc2)cc1 | -1.91
39 | CC(C)NCC(O)c1ccc(NS(C)(=O)=O)cc1 (racemic) [(±)-Sotalol hydrochloride] | -1.64
40 | COCCNC(=O)COc1ccc(OCCNC[C@H](O)COc2ccccc2)cc1 [ZD 7114 hydrochloride] | -0.987
41 | CCCC(=O)O[C@]1(C(=O)COC(C)=O)CC[C@H]2[C@@H]3C[C@H](F)C4=CC(=O)C=C[C@]4(C)[C@@]3(F)[C@@H](O)C[C@@]21C [Difluprednate] | 4.34
42 | COc1cc(N2CCN(C)CC2)ccc1Nc1nccc(-c2cn(C)c3cnccc23)n1 | -15.9
43 | O=C(O)Cc1ccc(O)c(O)c1 [3,4-Dihydroxyphenylacetic acid] | -1.97
44 | Nc1nc(Cl)nc2c1ncn2[C@H]1C[C@H](O)[C@@H](CO)O1 [Cladribine] | -22.8
45 | Nc1nc(Cl)nc2c1ncn2[C@@H]1O[C@H](CO)[C@@H](O)[C@@H]1F [Clofarabine] | -21.2
46 | Nc1nc(Cl)nc2c1ncn2[C@@H]1O[C@H](CO)[C@@H](O)[C@H]1O [2-Chloroadenosine] | -3.18

Row | SMILES | total cell number
47 | c1cnc2cc3c(cc2n1)[C@@H]1CNC[C@H]3C1 [Varenicline Tartrate] | 1.55
48 | c1cnc2cc3c(cc2n1)[C@@H]1CNC[C@H]3C1 [Varenicline tartrate] | -2.7
49 | O=C(O)C1(C(=O)O)CCC1.[NH2-].[NH2-].[Pt+2] [Carboplatin] | -4.56 ± 1.4
50 | CSc1nc(N)c2ncn([C@@H]3O[C@H](COP(=O)(O)OP(=O)(O)OP(=O)(O)O)[C@H](O)C3O)c2n1 (some centres undefined) [2-Methylthioadenosine triphosphate tetrasodium] | 1.81
51 | Nc1ncnc2c1c(-c1ccc(Oc3ccccc3)cc1)cn2C1CCCC1 | -5.56
52 | C=CC(=O)N1CCC[C@@H](n2nc(-c3ccc(Oc4ccccc4)cc3)c3c(N)ncnc32)C1 | -8.95
53 | Nc1ncnc2c1c(-c1cccc(OCc3ccccc3)c1)cn2C1CC(CN2CCCC2)C1 (centres undefined) | -25.8
54 | O=C(Nc1ccccc1C(=O)NC1CCCCNC1=O)c1cc2ccccc2s1 (centres undefined) | -0.315
55 | COC(=O)N[C@H](C(=O)N1CCC[C@H]1c1ncc(-c2ccc(-c3ccc(-c4cnc([C@@H]5CCCN5C(=O)[C@@H](NC(=O)OC)C(C)C)[nH]4)cc3)cc2)[nH]1)C(C)C | -5.73
56 | COc1cccc2c1[C@@H]1CN(CCCCn3c(=O)[nH]c4c(sc5ncc(-c6ccccc6)nc54)c3=O)C[C@@H]1CO2 [Fiduxosin hydrochloride] | -6.17
57 | Cc1nc(C(=O)NCC(=O)O)c(O)c2ccc(Oc3ccccc3)cc12 | 3.22
58 | C[C@@H](Oc1cc(-n2cnc3ccc(CN4CCN(C)CC4)cc32)sc1C(N)=O)c1ccccc1C(F)(F)F | -14.7
59 | CC(C)c1cc(C(=O)N2Cc3ccc(CN4CCN(C)CC4)cc3C2)c(O)cc1O | -25.7
60 | Nc1ncnc2c1ncn2[C@@H]1O[C@H](COP(=O)(O)OP(=O)(O)OP(=O)(O)OP(=O)(O)OC[C@@H]2O[C@H](n3cnc4c(N)ncnc43)C(O)[C@@H]2O)[C@H](O)C1O (some centres undefined) [P1,P4-Di(adenosine-5')tetraphosphate triammonium] | -0.947
61 | Nc1c(S(=O)(=O)O)cc(Nc2ccc(Nc3nc(Cl)nc(Nc4cccc(S(=O)(=O)O)c4)n3)c(S(=O)(=O)O)c2)c2c1C(=O)c1ccccc1C2=O [Reactive Blue 2] | -0.98
62 | C[C@@H]1O[C@@H](O[C@H]2[C@H](Oc3cc(O)c(C(=O)CCc4ccc(O)cc4)c(O)c3)O[C@H](CO)[C@@H](O)[C@@H]2O)[C@H](O)[C@H](O)[C@H]1O [Naringin Dihydrochalcone] | -0.984
63 | Cc1nc2c([nH]1)c(=O)n(C)c(=O)n2Cc1ccco1 [Furafylline] | -0.322
64 | O=C(Nc1cccc(Nc2ncc(Br)c(NCCc3cnc[nH]3)n2)c1)N1CCCC1 | -24.3
65 | C=CC(=O)Nc1cccc(Nc2nc(Nc3ccc(OCCOC)cc3)ncc2F)c1 | -15.3
66 | O=C(NCCCNc1nc(Nc2cccc(NC(=O)N3CCCC3)c2)ncc1I)c1cccs1 | -23.5
67 | Cc1cnc(Nc2ccc(OCCN3CCCC3)cc2)nc1Nc1cccc(S(=O)(=O)NC(C)(C)C)c1 | -12.3
68 | NC[C@@H]1O[C@H](c2ccccc2)Cc2c1ccc(O)c2O | -2.54
69 | CCCCCCCCCCCCc1ccc(S(=O)(=O)Nc2nncs2)cc1 | 1.21
